# Compounds with a hit are over-represented: about 5.7% of the library has one in this group of screens.
# AHR activator – AHR activators, primary screen, cell-based, luminescence, luciferase reporter, human; AHR-responsive luciferase reporter cells; activation, % at 5 µM; 2.5% of 320,000 active; in the data active means activation above about 47%;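 further: 0% = vehicle wells and 100% = reference agonist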
# DAX1 inh-1 – DAX1 (NR0B1) inhibitors, primary screen, cell-based, HEK293, Gal4-DAX1, luciferase luminescence. 0.99% of 340,000 active. Nuclear receptor subfamily 0 group B member 1 (Homo sapiens), P51843. HEK293 Gal4-DAX1 luciferase reporter. inhibition, % at 6.75 µM;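 active means inhibition above the mean over all tested compounds plus 3 SD, cut at about 4.2% in these data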;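 further: 0% = DAX1-transfected cells with DMSO and 100% = empty-vector control cells with DMSO; inhibition shows as a rise in luminescence from relieved DAX1 repression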
# Target sequence (P51843 207-470 limits assumed): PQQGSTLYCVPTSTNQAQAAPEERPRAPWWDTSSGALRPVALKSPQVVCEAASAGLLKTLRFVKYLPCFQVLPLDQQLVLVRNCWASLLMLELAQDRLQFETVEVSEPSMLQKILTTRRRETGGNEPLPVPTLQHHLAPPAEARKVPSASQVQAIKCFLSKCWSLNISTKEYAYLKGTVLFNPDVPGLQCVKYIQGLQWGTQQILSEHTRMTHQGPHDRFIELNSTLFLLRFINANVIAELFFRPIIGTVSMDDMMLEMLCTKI
# hgDAF12 agonist – H. glycines DAF-12 receptor agonists, primary screen, cell-based, luminescence, HEK293, GAL4 fusion, UAS-luciferase; HEK293 GAL4-hgDAF12 UAS-luciferase reporter, agonist luminescence; normalized to butyrate control; activation, % at 6.8 µM; 1.8% of 370,000 active; AID 687014, 2013;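 active means activation above a cutoff set at the mean of all screened compounds plus 3 SD, cut at about 10% in these data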;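 further: 0% = DMSO wells and 100% = sodium butyrate wells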
# hcDAF-12 act – H. contortus DAF-12 nuclear receptor activators, primary screen, cell-based, luminescence, HEK293, lit1-tk-luc reporter | 1.4% of 370,000 active | activation, % at 6.8 µM | HEK293 hcDAF-12 lit1-tk-luc reporter; 0% DMSO, 100% Δ7-dafachronic acid | AID 652067, 2013;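 active means activation above the mean of all tested compounds plus 3 SD, cut at about 5.5% in these data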;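 further: 100% = response to 3 µM Δ7-dafachronic acid high control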
# DAX1 inh-2 – DAX1 (NR0B1) inhibitors on StAR promoter, primary screen, cell-based, luminescence, SF-1 (NR5A1), full-length DAX-1 | 1.1% of 370,000 active | inhibition, % at 6.8 µM | HEK293T StAR-luciferase reporter, SF-1/DAX-1 repression relief;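 active means inhibition above the mean over all tested compounds plus 3 SD, cut at about 3.6% in these data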;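 further: 0% = DAX-1 cells with DMSO and 100% = cells lacking DAX-1 with DMSO; higher inhibition means more luminescence from relief of DAX-1 repression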
# ssDAF-12 act – S. stercoralis DAF-12 nuclear receptor activators, primary screen, cell-based, luminescence, HEK293, GRIP1 co-expression, lit1-tk-luc. Nuclear hormone receptor DAF-12 (Strongyloides stercoralis). 1% of 370,000 active. AID 652126, 2013. HEK293 ssDAF-12/GRIP1 lit1-tk-luc reporter; % of 3 µM dafachronic acid response. activation, % at 6.8 µM;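 active means activation above the mean over all tested compounds plus 3 SD, cut at about 0.9% in these data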;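 further: 0% = DMSO-only wells and 100% = 3 µM delta7-dafachronic acid wells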
# An asterisk follows results filed as active; / = no result given.
SMILES,AHR activator,DAX1 inh-1,hgDAF12 agonist,hcDAF-12 act,DAX1 inh-2,ssDAF-12 act
CCOC(=O)c1nc2ccccc2c(=O)n1-c1ccc(C)cc1,2,-1,-1,-2,-1,-1
CCCCc1nc2ccccc2c(=O)n1-c1ccccc1O,73*,0,-1,0,0,-1
COc1cc(C(=O)N2C[C@H]3C[C@@H](C2)c2cccc(=O)n2C3)cc(OC)c1OC,-1,4.9*,1,-1,0,0
COc1ccccc1OCC(=O)N1CCCC(N(C)Cc2ccccc2)C1 (stereo not drawn),0,1,-4,0,1,-1
COc1cc2nc(CN3CC=C(c4ccccc4)CC3)[nH]c(=O)c2cc1OC,12,6.0*,8,1,-1,0
Cc1cc(C)cc(N2C(=O)NC(=O)/C(=C\c3cccn3-c3ccccc3)C2=O)c1,0,-2,-5,1,-1,-2
Cc1cc(/C=C2\C(=O)NC(=O)N(c3cccc(Br)c3)C2=O)c(C)n1C,11,2,0,0,0,-1
O=C(c1ccc2c(c1)OCO2)C1CCCN(Cc2c(F)cccc2Cl)C1 (stereo not drawn),48*,1,0,-1,-1,-1
CCN(CC)P(c1n(C)cc[n+]1C)N(CC)CC,9,6.2*,0,-1,0,-1
Cc1cc(C(=O)Nc2ccccc2)nn1C(C)(C)C,-4,3,5,2,1,-1
CCN(CC)c1ccc(/C=C2\C(=O)NC(=S)N(C)C2=O)o1,5,7.5*,8,2,2,0
Fc1cccc(F)c1-c1nc(-c2ccc(Cl)cc2)no1,73*,2,8,3,0,1.8*
C/C(=N\NC(=S)Nc1ccccc1)c1c(O)n(C)c(=O)n(C)c1=O,14,1,11*,4,1,0
Cn1cccc1/C=C1/C(=O)NC(=O)N(C(C)(C)C)C1=O,1,4.8*,-2,-1,-1,-1
COc1cc(C=C2C(=O)NC(=O)NC2=O)ccc1OCc1ccc([N+](=O)[O-])cc1,/,2,13*,3,2,-1
CCC(=NCCCn1ccnc1)c1c(O)n(Cc2ccccc2)c(=O)[nH]c1=O,48*,0,0,0,0,0
CC1CCCN(CC(=O)c2ccc(Cl)c(Cl)c2)C1 (stereo not drawn),2,1,2,-1,2,-1
Cc1cc(C(=O)Nc2ccc3c(c2)OCCO3)nn1C(C)(C)C,4,5.7*,7,2,1,0
COc1cc2c(C(=O)O)c(C)n(C)c2cc1Br,-4,1,1,-2,0,-1
COc1ccccc1N(CC(=O)NC1CCCCC1)C(=O)c1cnn(C(C)C)c1,0,0,0,3,0,1.3*
O=c1c2ccccc2nc(-c2cccs2)n1-c1ccccc1,4,-1,-1,0,-1,-1
O=c1[nH]c(=S)n(Cc2ccc(F)cc2)c(O)c1C=NCC1CCCO1 (stereo not drawn),-1,6.2*,2,-2,-1,-1
COc1ccc(CNCC(=O)N2CCC3(CC2)OCCO3)cc1,0,0,5,-1,0,-1
COCCNC(=O)CN1C(=O)CN=C(c2ccccc2)c2ccccc21,-2,4.5*,2,-1,0,-1
Nc1c(C(=O)NCCCc2ccccc2)c2nc3ccccc3nc2n1Cc1cccs1,5,-2,-4,2,-2,2.3*
SMILES,AHR activator,DAX1 inh-1,hgDAF12 agonist,hcDAF-12 act,DAX1 inh-2,ssDAF-12 act
CCN(CC)c1ccc(C=C2C(=O)N(C)C(=S)N(C)C2=O)o1,10,1,1,1,0,-2
Cc1cc(OCC(=O)NCC(O)c2ccccc2)c2c3c(c(=O)oc2c1)CCCC3 (stereo not drawn),1,1,1,-1,-2,-1
COC(=O)C1=C(c2ccccc2OCc2ccccc2)C[C@@H]2CC[C@H]1N2C(=O)NCc1ccc(Cl)cc1,-3,0,0,-3,0,-2
Cc1ccc(/C=C2\C(=O)NC(=S)N(c3ccc(F)cc3)C2=O)s1,5,0,7,4,4.0*,0
COc1ccc(CN2Cc3cc(-c4ccccc4)ccc3-n3nncc3C2)cc1,/,/,3,-1,-1,-1
CN1CCN(c2ccc([N+](=O)[O-])c(NCc3ccco3)c2)CC1,63*,0,-6,-1,-1,0
CC(=NCCc1c[nH]c2ccccc12)c1c(O)n(Cc2ccccc2)c(=O)[nH]c1=O,-3,-1,-1,-3,0,-1
Cc1cccc(C(O)(C(=O)NNC(=O)CN2CCN(C)CC2)c2cccc(C)c2)c1,-2,1,0,1,1,-1
O=C(c1cccc2ccccc12)C1CCCN(C2CCC2)C1 (stereo not drawn),8,1,3,0,2,0
CSC(=Nc1ccccc1)c1c(O)n(C)c(=O)n(C)c1=O,0,0,4,5.7*,0,-1
CN(C)C(=O)Oc1ccc(-c2cn3cc(C(F)(F)F)ccc3n2)cc1,-5,0,2,1,3,0
CNc1cc(N2CCNCC2)ccc1[N+](=O)[O-],1,2,1,-2,-1,-1
NC(N)=N/N=C/c1cn(-c2ccccc2)nc1-c1cccs1,50*,0,0,1,-1,-1
O=Cc1cn(Cc2ccccc2F)c2ccccc12,-4,-1,-4,-2,-1,-1
COc1cc2c(cc1OC)C13CCN4CC5=CCOC(CC(=O)O)C(C5CC41)C3N2 (stereo not drawn),/,5.7*,2,1,0,-1
Cc1ccccc1NC(=S)NC(NC(=O)CF)C(Cl)(Cl)Cl (stereo not drawn),3,5.6*,-5,1,0,-1
C/C(=N\Nc1cccc2ccccc12)c1c(O)n(Cc2ccccc2)c(=O)[nH]c1=O,51*,-1,-2,3,-1,0
O=C(CSc1ccccc1)N1CCC2(CC1)OCCO2,5,1,4,3,3.9*,-1
